An excerpt weighted towards active compounds, which were near 19% of everything screened.
MCF10A rerep = DNA re-replication induction in MCF 10a cells. MCF 10A DNA re-replication, Hoechst nuclear intensity, 48 h. Potency, µM (titrated, usually from 46.1 µM), without a hit: at the highest dose activity, positive = re-replication, usual class: activators. 350,000 compounds, 2.9% hits; further: potency means the concentration at half of the fitted maximal effect; % of control where 0% means no effect; nearly all actives have a fitted effect of over 50% in size
IL-1B inflam inh = blocks inflammasome-driven IL-1 beta release | THP-1 LPS/ATP IL-1B secretion, AlphaLISA, 16 h; active compounds read low | activity change, % at 57.5 µM | 360,000 compounds, 4.7% hits; in the data active means activity change below about -50%; inconclusive means mostly about -30% to -49%; further: on the % scale 0 is the no-effect control and ±100 the full control effect
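Secreted IL-1B measured by AlphaLISA bead assay after 16 h compound exposure of THP-1 cells; compounds (final up to 57.5 uM) added 1 h before LPS (250 ng/mL) and ATP (1.25 mM) stimulation; lower signal means less secretion.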
TDP1 cell noCPT = qHTS for Inhibitors of human tyrosyl-DNA phosphodiesterase 1 (TDP1): qHTS in cells in absence of CPT. DT40 Tdp1-/- hTDP1 cells, no CPT, ATP luminescence, 48 h. Potency, µM (series often up to 46.2 µM), without a hit: at the highest dose activity change, negative = growth inhibition, actives largely listed as inhibitors. 420,000 compounds, 15% hits. AID 686978, 2013; further: potency means the concentration at half of the fitted maximal effect; on the % scale 0 is the no-effect control and ±100 the full control effect; nearly all actives have a fitted effect of over 55% in size
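Stably hTDP1-transfected Tdp1-null chicken DT40 cells were treated with library compounds minus camptothecin and grown for at least 48 hr at 37 °C, after which cellular ATP was quantified by luminescence.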
TDP1 cell CPT = growth inhibition of DT40 Tdp1-/-;hTDP1 cells with camptothecin (screen for TDP1 inhibitors). Potency, µM (highest dose often 46.2 µM), inactives show at the highest dose activity change, negative = growth inhibition, usual class: inhibitors. chicken DT40 Tdp1-/-;hTDP1 cells + 20 nM CPT, ATP luminescence, 48 h. 420,000 compounds, 12% hits; further: potency means the concentration at half of the fitted maximal effect; on the % scale 0 is the no-effect control and ±100 the full control effect; nearly all actives have a fitted effect of over 55% in size
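Chicken DT40 Tdp1-/- cells complemented with human TDP1, 400 cells/well, exposed to compounds plus 20 nM camptothecin for at least 48 h at 37 C; viability read as ATP content by CellTiter-Glo luminescence.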
Chronic BCR inh = blocks chronic active B-cell receptor signaling. 340,000 compounds, 0.05% hits. AID 493014. Potency, µM (series often up to 46.1 µM), for inactives: at the top dose activity change, negative = inhibition, usual class: inhibitors. ABC-DLBCL IkBa-CBG/CBR reporter, luminescence ratio, 4 h; active means well fitted inhibition curve with a large enough effect in the signal ratio, with a control signal flat, not every such curve was filed as active; inconclusive means small, poorly fitted or top-dose-only effect, or effect the other way, or a change in a side signal; the % refers to the signal ratio;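 further: potency means the concentration at half of the fitted maximal effect; plate controls were basal doxycycline-induced cells for no effect and cells given 10 µM MG132 for full effect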
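Doxycycline induced both beetle luciferases in TMD8 lymphoma cells; IKK-driven degradation limits the IkappaBalpha-fused green signal, while red luminescence normalises for cell number and nonspecific effects. Compounds tested up to 46 uM, 4 hrs.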
SW480 rereplic = induces DNA re-replication in SW480 colon adenocarcinoma cells | 340,000 compounds, 1.8% hits | SW480 DNA re-replication, Hoechst DNA content imaging, 48 h | AID 624297 | Potency, µM (series often up to 46.1 µM), for the others: top-dose re-replication activation, usual class: activators; further: potency means the concentration at half of the fitted maximal effect; % of control where 0% means no effect; nearly all actives have a fitted effect of over 55% in size
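Quantitative HTS format with DMSO vehicle controls; 48 hr drug incubation at 37 C, then 40 min Hoechst staining and scanning imager measurement at 405 nm excitation.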
An asterisk follows results filed as active; ? = inconclusive; . = no result shown. Unless noted, the call rests on the fitted dose curve; in most records, active means well fitted curve in the direction sought with a large enough effect; inconclusive means small, poorly fitted or top-dose-only effect, or another doubt; inactive means no such curve, though single readings can be large; an effect the other way counts as inactive or inconclusive.

SMILES	MCF10A rerep	IL-1B inflam inh	TDP1 cell noCPT	TDP1 cell CPT	Chronic BCR inh	SW480 rereplic
O=C(N/N=C\c1c(O)ccc2ccccc12)c1ccc(S(=O)(=O)N2CCCCC2)cc1	0%	99	3.7µM*	3.3µM*	-1%	?
NC(=O)C(C(=O)/C=C/c1ccc(Cl)cc1)=C1SCCS1	?	-99*	8.2µM*	3.3µM*	?	12%
Cc1cc(=O)c2cc(Br)ccc2[nH]1	4%	8	6.5µM*	6.5µM*	?	0%
Cc1ccc(S(=O)(=O)c2cn(CC(=O)Nc3ccccc3)c3cc4c(cc3c2=O)OCO4)cc1	.	.	-9%	-1%	.	.
Cc1ccc2occ(C(c3nnnn3C3CCCC3)N3CCN(C(=O)c4ccco4)CC3)c(=O)c2c1 (centres undefined)	-8%	-64*	?	16µM*	0%	2%
CCCCN1C(=O)N(c2ccccc2Cl)C(C)(O)CC1(C)C (centres undefined)	2%	1	?	-14%	-7%	-52%
Cc1cccc(C)c1NC(=O)c1csc(COCCO)n1	.	9	-5%	0%	.	.
COc1ccc(-c2csc(C(NC(C)=O)c3ccccc3)n2)cn1 (centres undefined)	.	-1	6%	10%	.	.
CCOc1ccc(-c2nnn(CC(=O)NCc3ccc(F)cc3)n2)cc1OCC	-15%	1	-10%	-19%	-1%	13%
CC(=O)Nc1cccc(-c2ccnc3c2CC(C)(C(=O)NCC2CC2)O3)c1 (centres undefined)	.	69	2.9µM*	4.1µM*	.	.
CS(=O)(=O)OCCCNCCCOS(C)(=O)=O	.	.	-21%	2%	.	.
CCCCN(C(=O)CCC(=O)Nc1cc(C)on1)C(C(=O)NC1CCCC1)c1ccc(F)cc1 (centres undefined)	?	-77*	-98%	-107%	-6%	?
Nc1oc2ccccc2c(=O)c1-c1ccc2c(c1)OCO2	-11%	21	?	18µM*	4%	-1%
COC(=O)/C=C/C(=O)N1CCN(c2ccccc2)CC1	17%	-91*	3%	10%	?	-2%
C[C@H]1COC(=O)[C@H](CC(=O)OC(C)(C)C)C/C=C\C[C@@H](CC(=O)N[C@@H](CO)Cc2ccccc2)C(=O)N1	-4%	-3	?	?	?	-8%
O=C(Nc1ccc(Cl)cc1)Nc1nc(-c2ccccc2)cs1	0.58µM*	-28	-19%	?	?	-8%
COCCCn1c(SCC(N)=O)nnc1-c1ccccc1	-8%	14	-21%	-8%	?	-8%
NC(=O)C1CCN(c2csc3ccc(F)cc3c2=O)CC1	.	.	-11%	-9%	.	.
CCc1cccc(OCC(=O)Nc2cc(Cl)ccc2-n2cncn2)c1	?	3	-18%	-17%	4%	4.6µM*
COc1ccc(S(=O)(=O)N2CCC(C(=O)NCCC(=O)NCc3cccnc3)CC2)cc1	.	-6	?	-2%	.	.
COC(=O)c1sccc1NC(=O)c1cccc(OC)c1	-4%	30	21µM*	?	?	0%
